Each structure is given as a SMILES string. Values joined by “and” are separate entries in the source; they are usually repeats but may differ in a detail not shown here. Identical values can stand only once. Hit rate of the full screen: of about 300,000 compounds, about 37,000 (12%) were called active. Only a selection was taken, and actives are over-represented in it overall. A number with no mark means an inactive call. No stated cut-off is given here; in the data, active means max response mostly above about 13% (no sharp cut-off); inactive means mostly below about 14%.

The nature of this experiment: Cycloheximide Counterscreen for Small Molecule Inhibitors of Shiga Toxin. Further: read at 38.3 µM for the half of the compounds with a filed dose; 0% is about no effect. As to conditions: cell reporter, cycloheximide protein synthesis inhibition counterscreen; stronger effect = higher value. (In general: The purpose of a counterscreen is to sort out artefacts and off-target activity.)
Turning to `CCOCCCN(C)C1CCN(C(=O)c2oc3ccccc3c2NC(=O)Cc2cccc([N+](=O)[O-])c2)CC1`, the max response is -8.08%.
With `COc1ccc(-c2n[nH]c3c2CN(C(=O)c2ccc(F)cc2)CC3)cc1`, the max response was 9.17%.
For `Cc1ccc(N2C(=O)C3CC3C2=O)cc1` (stereo not drawn), the max response is -6.06%.
Consider `Cc1ccc(CNC(=O)c2c(-c3ccccc3)noc2C)cc1`, for which the max response is -2.32%.
For `CCc1ccccc1NC(=O)c1ccc2snnc2c1`, the max response is -0.462%.
Consider `COc1ccc(OC)c(S(=O)(=O)N2CCCC(C(=O)NCCc3ccccc3)C2)c1` (stereo not drawn), for which the max response is 8.7%.
Take `O=C(NCC(=O)N(c1ccccc1)C(C(=O)NCC1CCCO1)c1ccccc1)c1cccs1` (stereo not drawn): the max response was -2%.
Take `O=C(CNC(=O)c1ccc(F)cc1)c1ccccc1`: the max response was 30% (active).
In the case of `COc1ccc(S(=O)(=O)N2CN(CCc3ccc(OC)c(OC)c3)c3nc4ccccc4nc32)cc1` it was -0.593%; in that of `CC(=O)c1ccc(S(=O)(=O)N2CCC(Oc3ccc(-n4cnnn4)cc3)CC2)cc1`, -8.92%; in that of `COc1ccc(-n2ncc3c(SCC(=O)NNC(C)=O)ncnc32)cc1`, 26.3% (active).
The figure for `Cc1cccc(N2CCN(C(=O)c3cccc(S(=O)(=O)N4CCc5ccccc5C4)c3)CC2C)c1` (stereo not drawn) is 1.1%; for `O=c1c(-c2ccccc2)coc2c(CN3CCOCC3)c(O)ccc12` it is 5.61%; for `Cc1ccccc1/C=C\c1nc(O)c([N+](=O)[O-])c(=O)[nH]1` it is -5.68%.
`CCN1CCN(c2nc(Nc3cc(OC)ccc3OC)nc(Nc3cc(OC)ccc3OC)n2)CC1`: the max response was -2.31%.
Take `COc1ccc(NS(=O)(=O)c2ccc(Oc3c(C#N)cccc3C#N)cc2)cc1`: the max response is 5.34%.
`N#Cc1c(-c2ccccc2)c(-c2ccccc2)n[nH]c1=O`: the max response was 0.547%.
With `COc1ccc(OC)c(NC(=O)CSc2nc(-c3ccccc3)cc(=O)[nH]2)c1`, the max response is -6.47%.
The figure for `CC(C)NC(=O)COCc1cc(-c2ccc3c(c2)OCO3)on1` is 34.6% (active); for `COc1ccc(Oc2c(Cl)cnn(-c3ccccc3)c2=O)cc1` it is -1.92%.
Consider `CS(=O)(=O)N(Cc1ccccc1Cl)c1ccc(C(=O)NCc2cccnc2)cc1`, for which the max response was -1.15%.
In the case of `CC1(C)Cc2ccccc2/C(=C/C(=O)c2ccccc2)N1`, the max response was 4.21%.
In the case of `CCOC(=O)c1ccccc1NS(=O)(=O)c1c(C)nc2sccn2c1=O`, the max response is -3.59%.
With `COc1ccc(/C=C(/NC(=O)c2ccco2)C(=O)Nc2ccc(C(C)=O)cc2)cc1`, the max response was 2.87%.
In the case of `COc1ccc2c(c1)N(C)/C(=C1/SC(=S)N(NC(C)=O)C1=O)S2` it was 5.97%; in that of `COc1ccccc1N1CC(O)=C(c2nc3ccccc3s2)C1=N`, 18.7% (active); in that of `COc1ccc(-n2ncc3c2CC(C)(C)CC3NC(=O)CCc2c(C)noc2C)cc1` (stereo not drawn), 1.45%.
Turning to `CCOC(=O)c1cc(Sc2ccccc2N)cc(C(=O)OCC)n1`, the max response is -2.14%.
As to `CCO[C@H]1OC(C(=O)N2CCN(Cc3ccccc3)CC2)=C[C@@H](c2cn(C(C)=O)c3ccccc23)[C@@H]1CCCO`, the max response was -1.61%.
`CC(Sc1nc2cc(Cl)ccc2s1)C(=O)Nc1ccc2c(c1)OCO2` (stereo not drawn): the max response is 29% (active).
For `COCCn1c(SCC(=O)Nc2ccccc2F)nc2c(c1=O)SCC2`, the max response is 8.88%.
In the case of `COc1ccc(C(=O)OCC(=O)NC(=O)CCSc2ccccc2)cc1`, the max response was 3.82%.
As to `COc1ccc(CNS(=O)(=O)c2ccc(-c3cnc(C4CC4)o3)cc2)cc1`, the max response is -0.963%.
Turning to `COc1ccc(CC(=O)NCc2nnc(SCC(=O)Nc3ncc(C)s3)n2C)cc1`, the max response was 3.99%.
Take `Cc1nn(C)cc1CNC(=O)Nc1ccc(Cl)cc1`: the max response was 21.8% (active).
Consider `O=C(CSC1=Nc2ccccc2C2=NC(CC(=O)NCc3ccco3)C(=O)N12)NCc1ccco1` (stereo not drawn), for which the max response is 6.84%.
The figure for `CC(=O)c1ccc(N2CCN(S(=O)(=O)c3ccc4c(c3)CC(=O)N4C)CC2)cc1` is 11.5%.
In the case of `Cc1cc(Oc2ccc(Cl)cc2)nc(SCC(=O)c2ccccc2)n1`, the max response is 0.695%.
On to `COc1ccc(C(=O)COC(=O)Cn2cnc3c2c(=O)n(C)c(=O)n3C)c(OC)c1`, for which the max response was -1.6%.
For `CCN(CC)C(=O)CN(c1cccc(OC)c1)S(=O)(=O)c1ccc(C)cc1`, the max response is 1.38%.
Turning to `NC(=O)COC(=O)c1ccc2c(c1)C(=O)N(Cc1ccco1)C2=O`, the max response is -3.87%.
Take `Cc1cccc(N2C(=O)c3ccc(C(=O)Nc4cccc(C(=O)O)c4)cc3C2=O)c1`: the max response is 10.2%.
The figure for `Cc1cc2oc(=O)cc(CN3CCN(Cc4ccccc4)CC3)c2cc1C` is 1.14%.
Regarding `CC(NC(=O)CNC(=O)Cc1cccc2ccccc12)c1ccc(S(N)(=O)=O)cc1` (stereo not drawn), the max response is 4.99%.
As for `Nc1ccc(Oc2ccc(Cl)cc2)cc1`, the max response is 10.9%.
For `COc1ccc(C2c3[nH]c4ccccc4c3C[C@H]3C(=O)N(CC(C)C)CC(=O)N23)c(OC)c1` (stereo partly drawn), the max response was -3.45%.
Regarding `Cc1cccc(NC(=S)NCc2ccc3[nH]c4c(c3c2)CCCC4)c1`, the max response was 9.68%.
With `O=C(CSc1ccccc1)Nc1ccc(C(=O)Nc2cccc(O)c2)cc1`, the max response was 32.4% (active).
In the case of `CCCCc1nc2cc(C(=O)NCCc3cnn(C)c3)ccc2o1`, the max response is 38.8% (active).
In the case of `COc1ccccc1N1CCN(c2ccc([N+](=O)[O-])nc2)CC1` it was 12.7%; in that of `O=C(COc1ccccc1)NCCc1nc2ccccc2[nH]1`, -4.17%.
For the compound `COc1ccc(-c2csc(Nc3ccc(O)cc3)n2)cc1`, the max response was 58.3% (active).
Turning to `CCCCCOc1ccc(CSC2=NCCN2)cc1[N+](=O)[O-]`, the max response was 16.2% (active).
Turning to `CC(CCc1ccc(O)cc1)NCc1ccc(Cl)cc1Cl` (stereo not drawn), the max response was 0.267%.
For the compound `CCNC(=O)CCc1nc(-c2ccc(C(C)(C)C)cc2)no1`, the max response was 34.3% (active).
Take `Cc1c(Cc2ccccc2)c(=O)oc2cc(OCC(N)=O)ccc12`: the max response is 1.87%.
For `COC(=O)Cc1[nH]n(-c2nc3ccccc3s2)c(=O)c1C(C)=Nc1ccc(OC)cc1`, the max response is 38.2% (active).
As for `CSc1ccccc1NC(=O)c1ccc2c(c1)CCN2S(C)(=O)=O`, the max response was 43.6% (active).
In the case of `O=C(CCc1ccccc1)Nc1ccnn1C1CCN(Cc2ccc(OCCO)cc2)CC1`, the max response was -1.22%.
As for `CC1(C)Cc2ccccc2-c2[nH]c(=S)[nH]c(=O)c21`, the max response is -1.88%.
For the compound `Cc1ccc2nc(/C(C#N)=C\c3ccc(OC(=O)c4cccs4)cc3)[nH]c2c1`, the max response was 29.1% (active).
Take `O=C(COC(=O)c1ccc(Oc2ccccc2)cc1)Nc1nnc(-c2ccccc2)o1`: the max response is 13.5%.
Regarding `Cc1ccc(C)c(NC(=S)NNC(=S)Nc2ccc(C(C)C)cc2)c1`, the max response was 31% (active).
For `COCc1cc(=O)oc2cc(NS(=O)(=O)c3ccc(C)cc3)ccc12`, the max response is 2.21%.
Regarding `O=[N+]([O-])c1ccccc1/C=C/CN1CCC(O)CC1`, the max response is 0.466%.
On to `O=C(NCCC1=CCCCC1)c1ccc(Cl)c([N+](=O)[O-])c1`, for which the max response was 39.2% (active).
On to `Cc1ccc(NC(=O)Cn2cccc2C2=NC(c3ccccc3)CO2)c(C)c1` (stereo not drawn), for which the max response was -4.36%.
With `O=c1o[nH]c(-c2ccccc2)c1N=Nc1c(F)cccc1Cl`, the max response was 6.23%.
Turning to `COc1ccc(NC(=O)CN(C)C(=O)CNC(=O)C2CCCCC2)cc1`, the max response is 4.44%.
On to `CNC(=O)c1ccc(NC(=O)c2cccc(C(F)(F)F)c2)cc1`, for which the max response is 8.58%.
Regarding `CCCCCCCCn1c2c(c(=N)c3c1CCC3)CCCC2`, the max response is -1.22%.
In the case of `COC(=O)C(NC(C)=O)(Nc1nc2c(s1)CCCC2)C(F)(F)F` (stereo not drawn), the max response is -2.42%.
As for `COCCOC(=O)C1=C(C)NC(=O)NC1c1cc2c(cc1Br)OCO2` (stereo not drawn), the max response was -5.73%.
The figure for `Cc1cccc(C)c1NC(=O)CN1C(=O)C(C)Oc2ccccc21` (stereo not drawn) is 1.84%.
Regarding `COc1cc(NC(=O)C2=C(C)OCCS2)c(Cl)cc1C(=O)NCCN1CCN(C)CC1`, the max response is -6.54%.
Take `Brc1ccc(C2=NCCC(c3ccccc3)O2)cc1` (stereo not drawn): the max response was 6.52%.
In the case of `Nc1ccc(-c2sc(N)nc2-c2ccccc2)cc1` it was 1.13%.
For the compound `CC1CCN(CC(O)COc2ccc(C(=O)c3ccccc3)cc2)CC1` (stereo not drawn), the max response was -1.82%.
Consider `O=C(Nc1ccc(-c2csc(Nc3cccc(C(F)(F)F)c3)n2)cc1)c1cccc(C(F)(F)F)c1`, for which the max response was -4.63%.
Regarding `Cc1nc(-c2ccccc2)sc1-c1nnc(C2CC2)o1`, the max response was 38.7% (active).
In the case of `CC(=O)Oc1cccc(N2C(=O)C3CC=C(Cl)CC3C2=O)c1` (stereo not drawn) it was -3.93%; in that of `COc1ccc(NC(=O)NN2CCN(C)CC2)c(OC)c1`, 0.309%.
For `CC(Cc1cccs1)N(Cc1ccc(Cl)cc1)C(=O)c1ccncc1` (stereo not drawn), the max response was -4.21%.
With `COc1ccccc1NC(=O)CSc1nnc(CNC(=O)c2ccccc2F)o1`, the max response was 1.71%.
Regarding `CN(CCc1ccccn1)C(=O)c1ccc(OC2CCN(Cc3ccccn3)CC2)cc1`, the max response was 0.254%.
On to `N=c1n(CCc2ccccc2)c2ccccc2n1Cc1ccccc1F`, for which the max response was -8.79%.
On to `O=C(Cc1ccc(Br)cc1)NCCN1CCOCC1`, for which the max response was -13%.
For `CCOc1ccccc1NS(=O)(=O)c1c[nH]c(C(=O)OC)c1`, the max response is -0.295%.
`Cc1ccc(CNC(=O)C2(C(F)(F)F)C/C(=C\Cc3ccccc3)CCCO2)o1` (stereo not drawn): the max response was -3.33% and -3.22%.
In the case of `COC(=O)c1ccc(NC(=O)CSc2nnc(C3CC3)n2C)cc1`, the max response was -2.61%.
As to `O=C(Nc1ccc2c(c1)OCO2)c1ccc(N2C(=O)c3ccccc3C2=O)cc1`, the max response was 14.1%.
For the compound `O=C(Nc1nnc(C2CC2)s1)C1=NN(C2CCS(=O)(=O)C2)C(=O)CC1` (stereo not drawn), the max response is -6.02%.
On to `C=CC(COCc1ccccc1)N(Cc1ccccc1)S(=O)(=O)c1ccccc1Br` (stereo not drawn), for which the max response is -2.35% and 5.45%.

These data come from PubChem BioAssay AID2314 (National Center for Advancing Translational Sciences (NCATS), 2010).
